Measured values as given in PubChem BioAssay AID1851 (National Center for Advancing Translational Sciences (NCATS), 2009).
Where “and” joins values, the source holds several entries; their conditions need not be identical. Identical values can stand only once. In all, about 16,000 compounds went through this assay and about 4,000 (25%) were called active. Not shown: some 26% with an inconclusive outcome. A selection follows. Unmarked numbers belong to inactive results. Calls come from the whole dose curve; as a rule, active = well fitted curve in the direction sought with a large enough effect; inconclusive = small, poorly fitted or top-dose-only effect, or effect the other way; inactive = no such curve, though single readings can be large or run the other way.

Each compound was assayed against Cytochrome P450 2C9 (Homo sapiens) (UniProt P11712) (assay: Cytochrome panel assay with activity outcomes). Details: recombinant CYP, pro-luciferin dealkylation, luminescence, p450-cyp2c9; series mostly up to 57.1 µM.
Sequence of Cytochrome P450 2C9 (Homo sapiens) (P11712 whole entry, looked up): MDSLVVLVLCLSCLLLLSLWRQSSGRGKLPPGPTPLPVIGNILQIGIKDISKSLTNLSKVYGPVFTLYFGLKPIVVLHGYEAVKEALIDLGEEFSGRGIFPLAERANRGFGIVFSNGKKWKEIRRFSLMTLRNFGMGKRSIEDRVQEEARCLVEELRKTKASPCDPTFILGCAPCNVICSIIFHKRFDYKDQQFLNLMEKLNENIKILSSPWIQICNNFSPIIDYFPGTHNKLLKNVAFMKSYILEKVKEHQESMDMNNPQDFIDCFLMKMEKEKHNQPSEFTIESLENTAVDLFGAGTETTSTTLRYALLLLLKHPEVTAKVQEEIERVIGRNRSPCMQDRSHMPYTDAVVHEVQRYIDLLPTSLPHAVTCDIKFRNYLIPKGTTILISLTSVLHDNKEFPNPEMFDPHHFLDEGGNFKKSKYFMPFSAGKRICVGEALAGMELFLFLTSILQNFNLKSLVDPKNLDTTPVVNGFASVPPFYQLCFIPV
% is set by controls: 0 for no effect and ±100 for the full control effect.

Row | Structure (SMILES) | AC50 | activity, negative = inhibition
1 | C/C(CCN1CCCCc2nc(C)c(C)cc21)=N\O[C@@H](C)c1cc(-c2c(C)cc(C)cc2C)no1 | 2.51 µM (active) | –
2 | Nc1n[nH]c2ccccc12 | – | -15.6% [at 11.4 µM]
3 | COc1ccccc1N1CCN(CCn2c(=O)[nH]c3c([nH]c4ccccc43)c2=O)CC1 | inactive | –
4 | FC(F)(F)c1nc2nc(Cl)c(Cl)nc2n1CCCN1CCOCC1 | 2.51 µM (active) | –
5 | Cc1ccccc1C(=O)Nc1cccc(NC(=S)NC(=O)c2cccs2)c1 | 3.55 µM (active) | –
6 | O=C(CSCc1cccc(Br)c1)N/N=C/c1ccc2c(c1)OCO2 | 10 µM (active) | –
7 | COC(=O)C1=C(C)NC(C)=C(C(=O)OCCSc2ccccc2)[C@@H]1C | 3.16 µM (active) | –
8 | Cc1c(S(=O)(=O)O)ccc(N=Nc2c(O)c(C(=O)O)cc3ccccc23)c1Cl | – | -11.1% [at 11.4 µM]
9 | O=C(c1ccc(S(=O)(=O)N2CCCCCC2)cc1)N1CCC(CN2C(=O)c3cccc4cccc(c34)C2=O)CC1 | inactive | –
10 | CN(C)C(=O)c1ccc(-c2cncnc2NC2CCNCC2)cc1 | – | 15.8% [at 2.29 µM]
11 | CCC(C)NC(=O)C1CCCN(C(=O)NC2CCCCC2)C1 (stereo not drawn) | 20 µM (active) | –
12 | Cc1ccc(C)c(/C(=N\N=C(N)N)C2CC2)c1 | – | -5.2% [at 11.4 µM]
13 | COc1ccc(OC)c(NC(=O)[C@H]2CC=CC[C@H]2C(=O)O)c1 | inactive | –
14 | Cc1onc(-c2c(Cl)cccc2Cl)c1C(=O)N1CCc2ccccc2C1 | 3.16 µM (active) | –
15 | CC1(C)S[C@@H]2[C@H](NC(=O)[C@@H](N)c3ccc(O)cc3)C(=O)N2[C@H]1C(=O)O | – | 17% [at 25.6 µM]
16 | COc1cccc(-c2nccc(NC3CCNCC3)n2)c1 | – | 9.19% [at 2.29 µM]
17 | COC(=O)CSc1ccc2nnc(-c3ccc(F)cc3)n2n1 | 10 µM (active) | –
18 | O=C(CCC(=O)OCc1ccc(C(=O)Oc2ccccc2)cc1)Nc1cccc2ccccc12 | 15.8 µM (active) | –
19 | CCc1nc(SCC(=O)c2ccc(Cl)s2)c2oc3ccccc3c2n1 | 1.12 µM (active) | –
20 | O=C(O)c1c[nH]c2cc(OCc3ccccc3)ccc2c1=O | – | -11.1% [at 11.4 µM]
21 | N=C1SCC(=O)N1c1nc(-c2ccccc2)cs1 | inactive | –

Row | Structure (SMILES) | AC50 | activity, negative = inhibition
22 | CC(=O)OC[C@H]1O[C@@H](ON=C(C)C)[C@H](OC(C)=O)[C@@H](OC(C)=O)[C@H]1OC(C)=O | – | 6.05% [at 11.4 µM]
23 | Cc1ccccc1N1CCN(C(=O)c2ccccc2NC(=O)/C=C\C(=O)O)CC1 | 14.1 µM (active) | –
24 | O=c1c2ccccc2nc2n1CCC2 | inactive | –
25 | Cn1cc(-c2nc3cncnc3n(Cc3ccc(F)cc3)c2=O)c2ccccc21 | inactive | –
26 | CC(=O)Oc1cc(C(C)C)c(OCCN(C)C)cc1C | inactive | –
27 | O=S(=O)(c1cnccc1N1CCN(CCO)CC1)N1CCCC1 | – | 8.09% [at 11.4 µM]
28 | COc1cccc(Cn2c(NCc3cccnc3)nc3c2c(=O)n(C)c(=O)n3C)c1 | 6.31 µM (active) | –
29 | Cc1cccc(NC(=S)N(CCc2nc3cc(C)c(C)cc3[nH]2)Cc2cccnc2)c1 | 7.94 µM (active) | –
30 | COc1ccccc1N1CCN(CCCCNS(=O)(=O)c2cccc3c(N(C)C)cccc23)CC1 | inactive | –
31 | COc1ccccc1NC(=O)[C@H](COCc1ccccc1)NC(=O)OC(C)(C)C | 7.94 µM (active) | –
32 | Cc1cccc(C(=O)NC2CCN(C(=O)N3CCOCC3)CC2)c1 | inactive | –
33 | COc1ccc(OC)c2[nH]c(=O)c(CCNC(=O)c3ccc(S(=O)(=O)N(C)C)cc3)cc12 | 7.94 µM (active) | –
34 | C=CC[C@@H]1C=C[C@H](O/N=C(\C)CCN2CCCCc3nc(C)c(C)cc32)[C@H](CO)O1 | – | 0.735% [at 11.4 µM]
35 | O=C(c1cccc(F)c1)N1CCC[C@@]2(CCN(Cc3nccs3)C2)C1 | 10 µM (active) | –
36 | CNc1cc(-c2ccccc2CN(C)C)ncn1 | – | 24.8% [at 2.29 µM]
37 | c1cncc(CNc2ncn[nH]2)c1 | – | -1.61% [at 11.4 µM]
38 | COc1ccc(-c2csc(NC(=O)CCn3cnc4ccccc4c3=O)n2)cc1OC | 1 µM (active) | –
39 | CN1/C(=C\C(=O)COC(=O)Cn2nnc(-c3ccccc3)n2)C(C)(C)c2ccccc21 | 3.98 µM (active) | –
40 | COc1ccc(N2CCC(CNC(=O)Nc3ccc(OC)cc3OC)C2)cc1 (stereo not drawn) | 17.8 µM (active) | –
41 | O=C(N/N=C/c1ccc2cccc(OCc3ccccc3)c2n1)c1ccc(Br)cc1 | 3.55 µM (active) | –
42 | CC(=O)Nc1ccc2c(c1)C(=Nc1ccc(C(=O)O)cc1)c1ccccc1-2 | – | 16.5% [at 11.4 µM]

Row | Structure (SMILES) | AC50 | activity, negative = inhibition
43 | Cc1ccc(NC(=O)C(=O)NCc2ccc(/C=C(/C#N)C(=O)NCc3cccnc3)o2)cc1 | 0.631 µM (active) | –
44 | COc1ccc(-n2c(=O)c(-c3cccc(F)c3)nc3cncnc32)cc1 | inactive | –
45 | OCCNCCCOc1cccc(Cl)c1Cl | inactive | –
46 | O=C(NCC1CCCO1)c1nn2c(c1Cl)NC(c1ccc(F)cc1)CC2C(F)(F)F (stereo not drawn) | 25.1 µM (active) | –
47 | CCN1C(=O)[C@H]2[C@H]3[C@H](O)[C@H](O)C/C(=N/OC[C@@H](O)COCc4ccco4)[C@@H]3CC[C@@H]2C1=O | – | 21.5% [at 11.4 µM] and 18.6% [at 11.4 µM]
48 | COc1ccc(C(C(=O)NC2CCCCC2)N(C(=O)c2sc(C)nc2C)c2ccc(C(C)=O)cc2)cc1 (stereo not drawn) | inactive | –
49 | COc1ncc2nc(C)c(=O)n(C3CC3)c2n1 | inactive | –
50 | CCOC(=O)c1c(C)oc2c1c(C=NC1CCS(=O)(=O)C1)c(O)c1ccccc12 (stereo not drawn) | inactive | –
51 | CCOC(=O)c1cnn(-c2nc(-c3cccc(F)c3)cs2)c1C(F)(F)F | 2.24 µM (active) | –
52 | CC(C)(C)c1ccc(C2CC2C(=O)N/N=C\c2cc3ccccc3nc2Cl)cc1 (stereo not drawn) | 3.55 µM (active) | –
53 | CC(C)CN1CCC2(CC1)CCN(S(=O)(=O)c1ccccc1)CC2 | inactive | –
54 | CC(C)(C)C(=O)Nc1ccnc(-c2cccnc2)n1 | 3.16 µM (active) | –
55 | CC1=C(C)/C(=N\OC(=O)/C=C/c2ccccc2)C=CC1=O | inactive | –
56 | O=C(O)c1ccc(S(=O)(=O)N=Nc2c(O)[nH]c3ccccc23)cc1 | – | 3.79% [at 11.4 µM]
57 | Cc1ccc(S(=O)(=O)N(CCCN2CCCC2=O)Cc2cc3c(C)ccc(C)c3[nH]c2=O)cc1 | 3.16 µM (active) | –
58 | Cc1cccc(CNc2ncnc3ccc(-c4cccnc4)cc23)c1 | – | -11.3% [at 2.29 µM]
59 | O=c1c(-c2ccccc2)nc2cnc(N3CCOCC3)nc2n1C[C@H]1CCCO1 | inactive | –
60 | COc1ccc(CCNC(=O)C2CCN(S(=O)(=O)c3cccc4nsnc34)CC2)cc1OC | inactive | –
61 | C=CCNc1oc(/C=C/c2ccccc2)nc1C#N | 4.47 µM (active) | –
62 | CC1(C)[C@@H]2CC[C@]1(C)[C@@H](OC(=O)/C=C\c1ccccc1)C2 | – | -14.1% [at 11.4 µM]
63 | O=[N+]([O-])c1ccc(N2CCN(CCOc3nonc3-c3ccccc3)CC2)c(Cl)c1 | 22.4 µM (active) | –

Row | Structure (SMILES) | AC50 | activity, negative = inhibition
64 | CCn1ccnc1C[C@@H]1COc2ccccc2O1 | inactive | –
65 | O=C(NCc1ccc2c(c1)OCO2)C1CC(=O)N(C2CCCC2)C1 (stereo not drawn) | inactive | –
66 | O=C(O)CCC(=O)CCC(=O)c1ccccc1 | inactive | –
67 | Cc1ccc(N2CCN(CCC(=O)O)CC2)cc1 | – | 10.3% [at 11.4 µM]
68 | O=C(CSc1nnc(-c2ccc(Cl)cc2Cl)n1C1CCCCC1)NC1CCS(=O)(=O)C1 (stereo not drawn) | inactive | –
69 | CCCC[C@@H]1C[C@H]1C(NC(=O)c1ccco1)c1ccc(-c2ccccc2)cc1 (stereo partly drawn) | 3.16 µM (active) | –
70 | CC1CCCC(NC(=O)C2CCN(S(=O)(=O)N3CCOCC3)CC2)C1C (stereo not drawn) | inactive | –
71 | CCN(CC)C(=O)CSc1nc(O)cc(=O)n1CC | inactive | –
72 | NC(Cc1ccccc1)=NCC(=O)O | – | -1.5% [at 11.4 µM]
73 | COc1cnc(NS(=O)(=O)c2ccc(N)cc2)nc1 | – | -9.19% [at 25.6 µM]
74 | CS(=O)(=O)c1nc(-c2ccccc2)cc(-c2ccccc2)c1C#N | 0.282 µM (active) | –
75 | Cc1nc2sccn2c(=O)c1Cl | inactive | –
76 | CCOC(=O)c1cc(-c2ccccc2)sc1NC(=O)c1ccc(OC)cc1 | 11.2 µM (active) | –
77 | Cc1nc(NS(=O)(=O)c2ccc(Br)cc2)c2c3c(sc2n1)CCC3 | 0.224 µM (active) | –
78 | NS(=O)(=O)c1cc2c(cc1Cl)N[C@@H](C(Cl)Cl)NS2(=O)=O | inactive | –
79 | CN1CCC2(CC1)CCN(S(=O)(=O)c1ccccc1)CC2 | inactive | –
80 | CCC#CCOCC(=O)Nc1ccccc1 | inactive | –
81 | Clc1ccccc1-c1nc(-c2ccncc2)no1 | – | -19.4% [at 11.4 µM]
82 | Nc1nc(N)[n+]([O-])c(N)c1NCO | – | 6.07% [at 11.4 µM]
83 | Fc1cccc(/C=N\N=C/c2cccc(F)c2)c1 | inactive | –
